HCT116 bCat-KO – beta-catenin-lacking colon tumor cell growth suppression. HCT116 beta-catenin knockout viability, CellTiter-Glo, 60 h; hits give low values. viability, % at 10 µM. actives 1.5% (n = 140,000);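 active means viability at or under a set limit, the compound median less 4 SD, cut at about 6% in these data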
L major viab – Leishmania major promastigote growth inhibition; inhibition, % at 10 µM; actives 9% (n = 200,000); Leishmania major promastigotes, resazurin fluorescence viability; AID 1063; in the data active means inhibition above about 50%;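 further: promastigotes grown with compound for 44 hours at 28 °C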
Insulin prom inh – TRM-6 insulin promoter activity inhibition | inhibition, % at 2 µM | actives 0.9% (n = 130,000) | TRM-6 cells (human fetal islet line), insulin promoter-eGFP reporter, imaging; reporter expression induced with tamoxifen;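 active means inhibition above the mean plus 3 SD, with well images judged a real hit on visual review, cut at about 60% in these data, passing the limit was not always enough; inconclusive means inhibition over the cutoff but images rejected on review; inactive means inhibition not above the cutoff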
Insulin prom up – MIN6 insulin promoter up-regulation. AID 1625. z-score at 5 µM. actives 0.3% (n = 190,000). MIN6 insulin promoter-GFP reporter, high-content imaging; hits give high values;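 active means z-score above 3 at 5 µM with at least 500 cells counted in the well; inconclusive means wells under 500 cells, flagged as cytotoxic or low count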
Autophagy mod – modulators of autophagy | calls only at 10 µM (by protocol) | actives 0.98% (n = 190,000) | MEF GFP-LC3 puncta imaging; test concentration mostly 10 µM | AID 463193;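 active means percentage of spot-positive cells more than 3 SD above its plate mean, without a fluorescence outlier flag or 80% toxicity; inconclusive means no clear call, values can overlap the other calls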
PTEN del growth – growth suppressors of cells with PTEN tumor suppressor deletion | HCT116 PTEN-null viability, CellTiter-Glo, 60 h; hits give low values | viability, % at 10 µM | actives 1.2% (n = 140,000) | AID 827;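 active means viability at or below a set limit, 4 SD under the median of all tested compounds, cut at about 3.7% in these data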;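 further: PTEN knockout HCT116 line with beta catenin targeted HCT116 as companion control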
A number is an active result; n = inactive; u = inconclusive; x = not tested or not shown; + = active, no number. A selection: hits, their analogues and other compounds. The true share with any hit is near 9.6%.

SMILES	HCT116 bCat-KO	L major viab	Insulin prom inh	Insulin prom up	Autophagy mod	PTEN del growth
CCCCN(CC)Cc1ccc(CNC(=S)Nc2c(C)cc(C)cc2C)o1	x	n	n	n	n	x
O=C(Nc1nc2ccccc2n1CCOc1ccccc1)c1ccco1	n	62.0	x	n	n	n
CCn1nc(C(=O)Nc2nc3ccc(C)cc3s2)c2ccccc2c1=O	n	n	n	n	+	n
COc1cccc(-c2nnc(NC(=O)c3ccc(S(=O)(=O)N4CCOCC4)cc3)o2)c1	n	96	x	n	n	n
CC(C)N(C(=O)CC1ON(C)C(=O)N1c1ccc(Cl)cc1)C(C)C (centres undefined)	x	n	n	n	n	x
CCCNC(=O)NC(=O)COC(=O)CNS(=O)(=O)/C=C/c1ccccc1	x	n	n	n	n	x
Cc1nn2c(N3CCN(C)CC3)c3c(nc2c1-c1ccccc1)CCCC3	x	x	x	n	x	x
Cc1cc(C(=O)CSc2nnnn2C)c(C)n1CCc1ccc(F)cc1	n	n	n	n	n	n
O=C(c1ccco1)N1CCN(CCCCOc2cccc3ccccc23)CC1	n	87.5	n	n	n	n
CS(=O)(=O)N1CCN(c2ccccc2NC(=O)c2ccc(Br)o2)CC1	n	n	n	n	n	n
NC(=O)CC(NC(=O)Cc1ccc(Br)cc1)c1ccc(NCCc2ccccc2F)c([N+](=O)[O-])c1 (centres undefined)	x	x	x	n	x	x
CC(C)c1ccc(S(=O)(=O)/N=C2/C=CC(=O)c3ccccc32)cc1	x	74.1	x	n	n	x
CC(=O)/C=C1\N(C)c2ccc(C)cc2C1(C)C	x	90.7	n	n	n	x
COc1ccc(OC)c(S(=O)(=O)N2c3cc(F)ccc3CCC2C)c1 (centres undefined)	n	100	n	n	n	n
CCCN1C(=O)C(O)(CC(=O)c2cccc(OC)c2)c2ccccc21 (centres undefined)	n	n	n	n	n	n
O=C(/C=C/c1cn(CC(O)CN2CCCCC2)c2ccccc12)c1ccccc1 (centres undefined)	x	x	x	n	x	x
CCOc1ccc(/C=C2/SC(=S)N(C(C(=O)O)c3ccccc3)C2=O)cc1OCC (centres undefined)	x	n	x	n	n	x
O=C(NCC(c1cccnc1)N1CCN(c2ccc(F)cc2)CC1)C1CCCCC1 (centres undefined)	n	74	n	n	n	n
CCCCN(CC)Cc1ccc(CNC(=O)Nc2ccc(F)cc2)o1	n	98	n	x	n	n
Fc1ccc(NC(=S)Nc2ccc(Cl)cc2)cc1	x	63	x	n	n	x
CC(C)(C)c1ccc(C(=O)Nc2sc3c(c2C(=O)O)CCC3)cc1	x	n	n	n	n	x
CCn1c(SCC(=O)N2c3ccccc3CCc3ccccc32)nc2c1c(=O)n(C)c(=O)n2C	x	59.9	n	x	n	x
COCCSc1nc2sc3c(c2c(=O)n1-c1ccccc1)CCN(C)C3	n	100	n	n	n	n
Cc1nc(=O)c(-c2ccccc2)c(C)n1-c1ccc(O)cc1	n	n	100	n	n	n
Cn1c(Cc2ccccc2)nnc1SCC(=O)N1CCN(c2ccccc2)CC1	n	n	n	n	n	n
SMILES	HCT116 bCat-KO	L major viab	Insulin prom inh	Insulin prom up	Autophagy mod	PTEN del growth
CCCCCCn1c(CN2CCN(C)CC2)nc2c1c(=O)n(C)c(=O)n2C	n	n	n	n	n	n
CCN(c1ccccc1)S(=O)(=O)c1ccc(OC)c(NC(=O)c2cccs2)c1	x	96	n	n	n	x
CCCOc1ccccc1C1C(C(=O)OC)=CN(C(C)C)C=C1C(=O)OC	n	100.0	n	n	n	n
COc1ccc(-c2csc(NC(=O)CSc3nc(C)cs3)n2)cc1	n	n	n	x	n	n
O=C(Cn1c(=O)oc2cc(S(=O)(=O)N3CCCCC3)ccc21)N1CCc2ccccc21	n	n	x	n	+	n
CCc1ccc2c(Cl)c(C(=O)N/N=C/c3c[nH]c4ccccc34)sc2c1	n	n	x	n	n	n
CCCN1C2CCCC1CC(NC(=S)Nc1cc(C)cc(C)c1)C2 (centres undefined)	x	54	x	n	n	x
CC(=O)c1cnc2c(-c3cccc(Br)c3)cnn2c1C	n	88	n	n	n	n
O=C(c1ccco1)N1CCCN(Cc2nc(-c3cccs3)no2)CC1	x	86	x	x	n	x
Cc1ccc(OCCCCN2CCC(C)CC2)c(Br)c1	n	100	n	n	n	n
O=C(c1ccccc1)c1ccc(N2CCOCC2)c(NC(=O)c2ccco2)c1	n	64	n	x	n	n
O=C(CN1CCN(S(=O)(=O)c2ccc(Br)cc2)CC1)N/N=C/c1cccnc1	n	n	x	n	n	n
Cc1ccc(NC(=O)C2CCN(c3cnccn3)CC2)cc1	x	78	x	n	n	x
Cc1ccc2c(c1)N(CC(=O)NCc1cccnc1)C(=O)CO2	n	n	n	n	n	n

High-throughput results deposited in PubChem by several laboratories.
